KB-3-1 tox = KB-3-1 parental cell cytotoxicity. KB-3-1 viability, CellTiter-Glo ATP luminescence, 72 h. Potency, µM (doses to about 46.1 µM), usual class: cytotoxic. 400,000 compounds, 1.4% hits; note: potency is the fitted concentration of half-maximal effect; % is set by controls: 0 for no effect and ±100 for the full control effect; nearly all actives have a fitted effect of over 60% in size
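Cells are dispensed, compounds pinned in, plates held at 37 °C for 72 h, then CellTiter-Glo is added and luminescence read after 10 minutes. Cell line: parental KB-3-1 in phenol-red-free DMEM, 10% FBS.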
KCNH2 WT inh = blocks the wildtype human KCNH2 potassium channel | U2OS, BacMam KCNH2, thallium flux FluxOr; active compounds read low | 340,000 compounds, 0.37% hits | activity change, % at 1.84 µM;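 active = maximum activity change below -70%; inconclusive = maximum activity change between -70% and -50%; inactive = maximum activity change above -50%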; note: % is set by controls: 0 for no effect and ±100 for the full control effect
Target sequence (Q12809 whole entry, looked up): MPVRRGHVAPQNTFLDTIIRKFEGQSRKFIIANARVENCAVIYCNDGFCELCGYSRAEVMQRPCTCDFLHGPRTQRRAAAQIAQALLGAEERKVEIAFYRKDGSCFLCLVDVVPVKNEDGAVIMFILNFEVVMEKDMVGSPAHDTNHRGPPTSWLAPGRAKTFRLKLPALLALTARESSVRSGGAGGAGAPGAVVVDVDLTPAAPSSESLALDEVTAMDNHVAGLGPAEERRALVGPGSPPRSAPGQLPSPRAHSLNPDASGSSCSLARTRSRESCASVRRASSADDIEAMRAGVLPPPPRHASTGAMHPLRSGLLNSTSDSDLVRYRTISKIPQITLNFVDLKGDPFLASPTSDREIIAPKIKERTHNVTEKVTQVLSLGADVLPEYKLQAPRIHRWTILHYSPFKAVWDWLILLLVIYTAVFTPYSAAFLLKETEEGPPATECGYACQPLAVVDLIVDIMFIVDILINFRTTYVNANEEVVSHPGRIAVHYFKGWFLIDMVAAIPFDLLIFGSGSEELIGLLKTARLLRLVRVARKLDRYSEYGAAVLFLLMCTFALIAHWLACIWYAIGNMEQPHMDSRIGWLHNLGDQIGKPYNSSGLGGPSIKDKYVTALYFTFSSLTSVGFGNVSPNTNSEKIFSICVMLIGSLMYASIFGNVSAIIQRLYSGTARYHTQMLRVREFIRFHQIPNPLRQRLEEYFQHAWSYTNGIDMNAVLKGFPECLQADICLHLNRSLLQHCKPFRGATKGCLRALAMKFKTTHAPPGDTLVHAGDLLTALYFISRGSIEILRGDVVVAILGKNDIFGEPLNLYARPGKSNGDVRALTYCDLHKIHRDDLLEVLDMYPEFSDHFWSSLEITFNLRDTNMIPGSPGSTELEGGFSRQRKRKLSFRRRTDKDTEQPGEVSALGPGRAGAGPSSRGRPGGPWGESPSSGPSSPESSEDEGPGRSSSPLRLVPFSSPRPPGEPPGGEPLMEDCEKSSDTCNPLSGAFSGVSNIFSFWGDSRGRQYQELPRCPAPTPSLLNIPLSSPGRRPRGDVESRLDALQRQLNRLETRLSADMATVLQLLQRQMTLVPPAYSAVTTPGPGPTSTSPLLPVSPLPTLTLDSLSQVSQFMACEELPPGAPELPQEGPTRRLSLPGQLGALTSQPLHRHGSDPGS
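U2OS cells transduced with wild-type KCNH2 virus are loaded with FluxOr dye for 45 min, and thallium flux is measured in kinetic reads before and after stimulation buffer. Rate constants are normalized to DMSO controls.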
KCNH2 3.1 block = inhibitors of human KCNH2 3.1 potassium channel isoform. U2OS KCNH2 3.1, thallium flux FluxOr; active compounds read low. activity change, % (tested at about 1.8 µM). 340,000 compounds, 0.95% hits;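 active = maximum activity change below -70%; inconclusive = maximum activity change from -70% to -50%; inactive = maximum activity change above -50%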;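 note: thallium influx rate constant from kinetic fluorescence after stimulation buffer; % is set by controls: 0 for no effect and ±100 for the full control effect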
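Kinetic fluorescence (2 min after stimulation buffer) measures Tl+ influx through KCNH2 3.1 expressed by viral transduction in U2OS cells; the rate constant is normalized against DMSO controls serving as positive and negative references.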
MCF10A rereplic = induces DNA re-replication in MCF 10a normal breast cells | Potency, µM (top dose mostly 46.1 µM), without a hit: at the highest dose activity, positive = re-replication, most hits filed as activators | MCF 10A DNA re-replication, Hoechst nuclear intensity, 48 h | 350,000 compounds, 2.9% hits; note: potency is the fitted concentration of half-maximal effect; % of control where 0% means no effect; nearly all actives have a fitted effect of over 50% in size
SW480 rerep = inducers of DNA re-replication in SW480 colon cancer cells; AID 624297; 340,000 compounds, 1.8% hits; SW480 DNA re-replication, Hoechst DNA content imaging, 48 h; Potency, µM (series often up to 46.1 µM), inactives show at the highest dose re-replication activation, hits mostly activators; note: potency is the fitted concentration of half-maximal effect; % of control where 0% means no effect; nearly all actives have a fitted effect of over 55% in size
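Cells (250 per well) received 23 nL compound or DMSO by pin tool and were kept 48 hr at 37 C, 5% CO2. Nuclei were then stained with Hoechst for 40 min and scanned for DNA content.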
KB-V1 MDR tox = KB-V1 MDR subline cytotoxicity; KB-V1 MDR cells viability, CellTiter-Glo, 72 h; Potency, µM (doses to about 46.1 µM), most hits filed as cytotoxic; 400,000 compounds, 3.4% hits; AID 1347076; note: potency is the fitted concentration of half-maximal effect; % is set by controls: 0 for no effect and ±100 for the full control effect; nearly all actives have a fitted effect of over 60% in size
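Readout: CellTiter-Glo luminescence, 10 min after addition. Cells: KB-V1 MDR subline, 72 h at 37 degrees C with compound. Analysis: corrected, normalized data fitted to concentration-effect curves.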
* marks the source's active call; other numbers are inactive results; i = inactive; ? = inconclusive; / = not tested or not shown. Most compounds without a hit are left out; they make up all but 7.6% or so of the library. Unless noted, calls come from the whole dose curve; as a rule, active = well fitted curve in the direction sought with a large enough effect; inconclusive = small, poorly fitted or top-dose-only effect, or another doubt; inactive = no such curve, though single readings can be large; an effect the other way counts as inactive or inconclusive.

SMILES | KB-3-1 tox | KCNH2 WT inh | KCNH2 3.1 block | MCF10A rereplic | SW480 rerep | KB-V1 MDR tox
CCOc1ccc(C(=O)NCc2ccccc2)cc1Br | i | -15 | 7 | 2% | 70% | 18µM*
Cc1cc(C)cc(Nc2nc3ccccc3n3cnnc23)c1 | i | / | / | / | / | i
COc1ccc(N2CCN(c3ncccn3)CC2)cc1 | i | -17 | 8 | -4% | -6% | i
COc1cccc(C(=O)c2sc(NC(C)C)nc2N)c1 | 16µM* | -9 | -2 | 5.8µM* | ? | ?
COc1ccc(N2CCN(c3oc(-c4ccc(OC)c(OC)c4)nc3C#N)CC2)cc1 | i | -10 | -22 | -35% | 0% | i
O=[N+]([O-])c1cccc(S(=O)(=O)Nc2ccc3cn[nH]c3c2)c1 | i | -21 | 11 | 0% | -7% | i
N=C1C(c2nc3ccccc3s2)=C(O)CN1Cc1ccccc1 | 4.1µM* | 18 | 4 | 5.2µM* | ? | ?
Cc1cccc(N2CCN(CC(O)COCc3cccs3)CC2)c1C (configuration not stated) | i | -80* | -98* | -1% | -8% | i
CCn1c(=O)c(C(=O)Nc2ncccc2C)c(O)c2ccccc21 | ? | 1 | 14 | 16% | 24% | 4.6µM*
Cc1ccc2nc(SCc3ccccc3)c(C=O)c(=O)n2c1 | i | -1 | 10 | 1% | -13% | 8.2µM*
CCCCN(CCCC)C(=O)CN(C)S(=O)(=O)c1ccc2c(c1)n(C)c(=O)c(=O)n2C | i | 25 | -10 | -8% | -5% | 12µM*
COc1ccccc1-c1cc(NC=O)c2ncc(-c3ccc(F)cc3)n2c1 | 16µM* | / | / | / | / | 9.2µM*
O=C(CCCN=C1NS(=O)(=O)c2ccccc21)OCC(=O)c1ccccc1Cl | i | -10 | 8 | 3.7µM* | -4% | i
CCOC(=O)C1C(C(=O)OC)=C(c2ccc(OC)cc2)c2ccc(OC)cc2N1S(=O)(=O)C(F)(F)F (configuration not stated) | i | -6 | 0 | 2% | ? | i
CC1=CC(C)=Nc2ccccc2N1 | i | 3 | -3 | 21µM* | -10% | i
COc1cccc(Nc2nc(CN3CCOCC3)nc3sc4c(c23)CCCC4)c1 | ? | -134* | -6 | 5% | 0% | i
O=C(CCN1C(=O)COc2ccccc21)NCc1ccco1 | i | -2 | 5 | -10% | -3% | i
COc1cccc(C2=CC(c3cc(Br)ccc3F)n3nnnc3N2)c1 (configuration not stated) | 13µM* | / | / | / | / | i
COc1ccc(-c2n[nH]c3c2CN(C(=O)c2ccc(OC)c(OC)c2)CC3)cc1 | 7.3µM* | 7 | -18 | 21µM* | ? | ?
Cc1ccc(NS(=O)(=O)c2cc(NC(=O)C(C)Oc3ccccc3)ccc2C)c(C)c1 (configuration not stated) | ? | -7 | -15 | 23% | 2% | 18µM*
CC(=O)N(CCCCl)C(C#N)c1ccccc1 (configuration not stated) | i | i | 1 | -29% | 2% | i
Cc1cccc(Nc2nc(N)nc(CN3CCN(c4ccccc4F)CC3)n2)c1 | i | 25 | -80* | ? | ? | 2.3µM*
Cc1c(C(=O)O)cccc1-c1ccc(/C=N/Nc2ccc(Br)cc2)o1 | ? | -9 | -6 | 18µM* | 5% | i
CCCC(=O)NC(c1cccs1)c1cc([N+](=O)[O-])c2cccnc2c1O (configuration not stated) | ? | -3 | 7 | ? | ? | ?
CC(C)(C)[C@H](N)C(=O)N[C@H]1CCC2C3CC=C4C[C@@H](O)CC[C@]4(C)C3CC[C@@]21C (some centres not stated) | ? | 4 | 4 | 16µM* | 4.6µM* | ?
SMILES | KB-3-1 tox | KCNH2 WT inh | KCNH2 3.1 block | MCF10A rereplic | SW480 rerep | KB-V1 MDR tox
CC(=O)COc1cc(C)cc2oc(=O)cc(-c3ccccc3)c12 | i | -12 | 4 | -6% | 0% | i
Cc1ccccc1OCCC(=O)OCC(=O)NC(=O)c1ccccc1 | i | -11 | 9 | -1% | -5% | i
Cn1c2c(c(=O)n(C)c1=O)CN(Cc1ccccc1)CN2 | i | / | / | / | / | i
O=C(OCCn1c(=S)sc2ccccc21)c1ccccc1 | i | -5 | -5 | -1% | ? | ?
OCC[C@@H]1C[C@H](O)[C@@H](O)[C@]2(CCCc3ccccc3O2)O1 | i | -29 | -11 | 4% | -7% | i
O=[N+]([O-])c1ccc(N/N=C/c2ccc[nH]2)cc1 | i | -18 | -5 | 22% | 19% | ?
CCOC(=O)CSC1=NC(=O)/C(=C/c2ccc(OC)cc2)S1 | 12µM* | 6 | -4 | 5.8µM* | ? | ?
COc1cccc(-c2cc(C(F)(F)F)n3ncc(C(=O)O)c3n2)c1 | i | 1 | 14 | 2% | -5% | i
CC(Sc1nc(-c2ccccc2)cc(C(F)(F)F)n1)C(=O)N1CCCCC1 (configuration not stated) | i | 9 | -7 | 21µM* | ? | ?
Cn1c(=O)c(C(=O)NNC(=O)c2ccc(Br)cc2)c(O)c2ccccc21 | 26µM* | -4 | 13 | 23µM* | 21% | ?
CCc1noc(C)c1C(=O)N1CC(C)OC(C)C1 (configuration not stated) | i | 0 | 7 | 1% | -5% | i
O=C(Nc1ccccc1N1CCOCC1)c1ccc2c(c1)OCO2 | i | 4 | 6 | -5% | 3% | i
C=CCn1c(=NC(=O)c2ccc(S(=O)(=O)N3CCc4ccccc4C3)cc2)sc2cc(S(N)(=O)=O)ccc21 | i | 1 | 3 | 9.2µM* | ? | ?
Cc1[nH]n(-c2ccccc2)c(=O)c1C(=O)c1ccc(Cl)cc1 | ? | -1 | 5 | 21% | 3% | 10µM*
Cc1ccc(S(=O)(=O)N2CC3(C)CN(S(=O)(=O)c4ccc(C)cc4)CC(C)(C2)C3O)cc1 (configuration not stated) | i | -5 | 20 | -3% | -20% | ?
COc1ccc(-n2nnnc2SCC(=O)Nc2ccc3c(c2)OCCO3)cc1OC | ? | -4 | 18 | 15% | 5% | 9.2µM*
C(=N\Nc1nc(N2CCCCC2)nc(N2CCCCC2)n1)/c1c[nH]c2ccccc12 | i | / | -18 | 12% | 4% | i

Screening results as filed in PubChem.
